# Source: PubChem BioAssay (NCATS)
# Several values for one entry are separate records, joined by “and”; a condition that tells them apart may be missing. Equal values may be shown once. Inconclusive results are not listed. Entries that show only a call come without a potency. Unmarked numbers belong to inactive results. Activity calls are given as the source filed them. The call rests on the fitted dose curve; in most records, active means well fitted curve in the direction sought with a large enough effect; inconclusive means small, poorly fitted or top-dose-only effect, or another doubt; inactive means no such curve, though single readings can be large; an effect the other way counts as inactive or inconclusive.
# Columns and labels:
# CRL-7250 [1] = assay: qHTS assay to identify novel small-molecules to repurpose for Merkel cell carcinoma treatment (AID 1296009); details: MCC and control cell lines, CellTiter-Glo viability, 72 h; series mostly up to 44.8 µM; further: nearly all actives have a fitted effect of over 60% in size; further: potency means the concentration at half of the fitted maximal effect
# Procedure, shortened: (§1)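 72 hr, 37 degree celsius; NPC 8-pt / MIPE 11-pt dose response; compound pinned in DMSO; CellTiter-Glo, 10 min RT, luminescence; normalized to no-cell and DMSO controls.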
# TAB109 = assay: qHTS profiling for inhibitors of Plasmodium falciparum proliferation (AID 504749); further: nearly all actives have a fitted effect of over 60% in size; further: potency means the concentration at half of the fitted maximal effect; details: P. falciparum in erythrocytes, SYBR Green DNA, 72 h; series mostly up to 28.7 µM
# Procedure, shortened: (§2)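 Infected RBCs, 0.3% parasitemia/2.5% Hct final; cpd 72 h, 37 C, 5% CO2; lysis buffer with saponin/triton/SYBR Green I, o/n RT dark; FI 485/535; norm. to artemisinin (0.29 uM) and DMSO.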
# TAB113 = assay: as above; details: P. falciparum in erythrocytes, SYBR Green DNA, 72 h; series mostly up to 28.7 µM
# Procedure, shortened: as §2
# TAB165 = assay: as above; details: P. falciparum in erythrocytes, SYBR Green DNA, 72 h; series mostly up to 28.7 µM
# Procedure, shortened: as §2
# HEK293 = assay: Cytotoxic Profiling of Annotated Libraries Using Quantitative High-Throughput Screening (AID 1296008); details: Five cell lines viability, CellTiter-Glo ATP luminescence, 48-72 h; max response: hits give low values; further: nearly all actives have a fitted effect of over 60% in size; further: potency means the concentration at half of the fitted maximal effect
# Procedure, shortened: (§3)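 Cytotoxicity was measured as CellTiter-Glo ATP luminescence, read after 10 min at room temperature. Compound treatment of the cells lasted 48 or 72 hr at 37 degrees Celsius in a qHTS format.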
# HaCat [2] = assay: as above; details: Five cell lines viability, CellTiter-Glo ATP luminescence, 48-72 h; max response: hits give low values
# Procedure, shortened: as §3
# KB-3-1 = assay: as above; details: Five cell lines viability, CellTiter-Glo ATP luminescence, 48-72 h; max response: hits give low values
# Procedure, shortened: as §3
# NIH3T3 [3] = assay: as above; details: Five cell lines viability, CellTiter-Glo ATP luminescence, 48-72 h; max response: hits give low values
# Procedure, shortened: as §3
# HACAT [4] = assay: qHTS assay to identify novel small-molecules to repurpose for Merkel cell carcinoma treatment (AID 1296009); details: MCC and control cell lines, CellTiter-Glo viability, 72 h; at 44.8 µM (top of the series) unless noted; further: nearly all actives have a fitted effect of over 60% in size; further: potency means the concentration at half of the fitted maximal effect
# Procedure, shortened: as §1
# MCC-13 = assay: as above; details: MCC and control cell lines, CellTiter-Glo viability, 72 h; series mostly up to 46 µM
# Procedure, shortened: as §1
# C33A = assay: Primary qHTS to identify gynecologic anti-cancer compounds using libraries of approved drugs and bioactive compounds (AID 1345084); details: Gynecologic cancer cell panel viability, ATPlite luminescence, 48 h; series mostly up to 57.5 µM; further: nearly all actives have a fitted effect of over 55% in size
# Procedure, shortened: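 In this quantitative HTS, cell killing is estimated from loss of ATP-dependent luciferase light. Cells see five compound concentrations over a 48 h exposure.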
# W2 = assay: qHTS profiling for inhibitors of Plasmodium falciparum proliferation (AID 504749); further: nearly all actives have a fitted effect of over 60% in size; further: potency means the concentration at half of the fitted maximal effect; details: P. falciparum in erythrocytes, SYBR Green DNA, 72 h; series mostly up to 28.7 µM
# Procedure, shortened: as §2
# CRL-7250 [5] = assay: Cytotoxic Profiling of Annotated Libraries Using Quantitative High-Throughput Screening (AID 1296008); details: Five cell lines viability, CellTiter-Glo ATP luminescence, 48-72 h; max response: hits give low values; further: nearly all actives have a fitted effect of over 60% in size; further: potency means the concentration at half of the fitted maximal effect
# Procedure, shortened: as §3
# MKL-1 = assay: qHTS assay to identify novel small-molecules to repurpose for Merkel cell carcinoma treatment (AID 1296009); details: MCC and control cell lines, CellTiter-Glo viability, 72 h; series mostly up to 46 µM; further: nearly all actives have a fitted effect of over 60% in size; further: potency means the concentration at half of the fitted maximal effect
# Procedure, shortened: as §1
# MKL-2 = assay: as above; details: MCC and control cell lines, CellTiter-Glo viability, 72 h; series mostly up to 46 µM
# Procedure, shortened: as §1
# NIH3T3 [6] = assay: as above; details: MCC and control cell lines, CellTiter-Glo viability, 72 h; at 44.8 µM (top of the series) unless noted
# Procedure, shortened: as §1
# UISO = assay: as above; details: MCC and control cell lines, CellTiter-Glo viability, 72 h; series mostly up to 46 µM
# Procedure, shortened: as §1
# WaGa = assay: as above; details: MCC and control cell lines, CellTiter-Glo viability, 72 h; series mostly up to 46 µM
# Procedure, shortened: as §1
# MCC-26 = assay: as above; details: MCC and control cell lines, CellTiter-Glo viability, 72 h; series mostly up to 46 µM
# Procedure, shortened: as §1
structure (smiles),measurement,setting,value
CN(C)CCc1c[nH]c2ccc(C[C@H]3COC(=O)N3)cc12,outcome,CRL-7250 [1],inactive
C[C@]12C/C(=C/O)C(=O)C[C@@H]1CC[C@@H]1[C@@H]2CC[C@@]2(C)[C@H]1CC[C@]2(C)O,Potency,TAB109,inactive
same,Potency,TAB113,inactive
same,Potency,TAB165,inactive
same,max response,HEK293,-8.16%
same,outcome,HaCat [2],inactive
same,max response,KB-3-1,-12.7%
same,max response,NIH3T3 [3],1.95%
same,outcome,HACAT [4],inactive
same,Potency,MCC-13,inactive
same,Potency,C33A,inactive
Nc1ccc(O)c(C(=O)O)c1,outcome,CRL-7250 [1],inactive
CCN(CC)C(=S)SSC(=S)N(CC)CC,outcome,CRL-7250 [1],inactive
CC[N+]1(C)CCCC(OC(=O)C(O)(c2ccccc2)c2ccccc2)C1 (centres undefined),Potency,TAB109,inactive
same,Potency,TAB113,inactive
same,Potency,TAB165,inactive
same,Potency,W2,inactive
same,max response,CRL-7250 [5],2.5%
same,max response,HaCat [2],1.89%
same,max response,KB-3-1,3.82%
same,outcome,NIH3T3 [3],inactive
same,Potency,MCC-13,inactive
same,Potency,MKL-1,inactive
same,Potency,MKL-2,inactive
same,outcome,NIH3T3 [6],inactive
same,Potency,UISO,inactive
same,Potency,WaGa,inactive
same,Potency,C33A,inactive
CCOC(=O)C1(c2ccccc2)CCN(CCC(C#N)(c2ccccc2)c2ccccc2)CC1,Potency,TAB109,3.16 µM (active)
same,Potency,TAB113,2.24 µM (active)
same,Potency,TAB165,2.51 µM (active)
same,Potency,W2,4.78 µM (active)
same,max response,HaCat [2],-18.2%
same,max response,KB-3-1,-29%
same,max response,NIH3T3 [3],-8.7%
same,Potency,MCC-13,inactive
same,Potency,MCC-26,inactive
same,Potency,MKL-1,inactive
same,Potency,C33A,inactive
CC(=O)Nc1cc([As](=O)(O)O)ccc1O,Potency,TAB109,inactive
same,Potency,TAB113,inactive
same,Potency,TAB165,inactive
same,Potency,W2,inactive
same,max response,CRL-7250 [5],-3.67%
same,max response,HaCat [2],-14.2%
same,max response,KB-3-1,5.7%
same,outcome,NIH3T3 [3],inactive
same,Potency,MCC-13,inactive
same,Potency,MCC-26,inactive
same,Potency,MKL-1,inactive
same,Potency,MKL-2,inactive
same,outcome,NIH3T3 [6],inactive
same,Potency,UISO,inactive
same,Potency,WaGa,inactive
same,Potency,C33A,inactive
O=c1c(O)c(-c2ccc(O)c(O)c2)oc2cc(O)cc(O)c12,outcome,CRL-7250 [1],inactive
O=NN(CCCl)C(=O)NC1CCCCC1,outcome,CRL-7250 [1],inactive
CCN(CC)CCN1C(=O)CN=C(c2ccccc2F)c2cc(Cl)ccc21,Potency,TAB113,inactive
same,Potency,W2,4.78 µM (active)
same,max response,CRL-7250 [5],-7.13%
same,max response,HaCat [2],0.85%
same,max response,KB-3-1,-5.99%
same,outcome,NIH3T3 [3],inactive
same,Potency,MCC-13,inactive
same,Potency,MCC-26,inactive
same,Potency,MKL-1,inactive
same,Potency,MKL-2,inactive
same,outcome,NIH3T3 [6],inactive
same,Potency,UISO,inactive
same,Potency,WaGa,inactive
same,Potency,C33A,inactive
Clc1ccc(CCC(Cn2ccnc2)Sc2c(Cl)cccc2Cl)cc1 (centres undefined),max response,CRL-7250 [5],-0.661%
same,max response,KB-3-1,1.06%
same,max response,NIH3T3 [3],-8.13% and -9.95%
same,Potency,MCC-13,inactive
same,Potency,MCC-26,inactive
same,Potency,MKL-1,inactive
same,Potency,WaGa,inactive
COc1ccc2c(c1OC)CN1CCc3cc4c(cc3C1C2)OCO4 (centres undefined),Potency,HEK293,9.44 µM (active) and 935 nM (active)
same,max response,HaCat [2],1.37%
same,outcome,HaCat [2],inactive
same,max response,KB-3-1,-7.53% and -10%
same,max response,NIH3T3 [3],-8.93%
same,outcome,HACAT [4],inactive
same,Potency,MCC-13,inactive
same,Potency,MCC-26,inactive
same,Potency,MKL-1,11.9 µM (active)
same,Potency,MKL-2,20.9 µM (active)
same,Potency,WaGa,16.6 µM (active)
